The panel holds about 83,000 compounds, 20% with a hit somewhere; the sample as a whole holds those more often.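 96-well plates, one dose, 48 hours. Percent growth reported; active if below 10.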 Calls of active or inactive are those of the source.
Assays:
Assay in all cases: NCI-60 one-dose screen, 48 h (100 = growth as untreated, 0 = no growth, -100 = all killed)
Details in all cases: 10 µM unless noted
RPMI-8226 leukemia = test system: RPMI-8226 leukemia
OVCAR-8 ovarian = test system: OVCAR-8 ovarian
OVCAR-5 ovarian = test system: OVCAR-5 ovarian
OVCAR-4 ovarian = test system: OVCAR-4 ovarian
SK-OV-3 ovarian = test system: SK-OV-3 ovarian
IGROV1 ovarian = test system: IGROV1 ovarian
OVCAR-3 ovarian = test system: OVCAR-3 ovarian
HS 578T breast = test system: HS 578T breast
NCI/ADR-RES ovarian = test system: NCI/ADR-RES ovarian
T-47D breast = test system: T-47D breast

Measured: growth

CS(=O)(=O)c1ccc(-c2nc3ccccn3c2-c2nc3ccc([N+](=O)[O-])cc3[nH]2)cc1
inactive: RPMI-8226 leukemia 95.1% | OVCAR-8 ovarian 94.5% | OVCAR-5 ovarian 97.8% | OVCAR-4 ovarian 93.2% | SK-OV-3 ovarian 107% | IGROV1 ovarian 81% | OVCAR-3 ovarian 110% | HS 578T breast 99.7% | NCI/ADR-RES ovarian 92.2% | T-47D breast 91.2%

C#Cc1nc(C2=C(C)C(=O)/C(=N/OC(C)=O)C2)cs1
active: IGROV1 ovarian -37.2% | NCI/ADR-RES ovarian 1.61%
inactive: RPMI-8226 leukemia 32.3% | OVCAR-8 ovarian 78.3% | OVCAR-5 ovarian 99.4% | OVCAR-4 ovarian 89.9% | SK-OV-3 ovarian 104% | OVCAR-3 ovarian 111% | HS 578T breast 90.7% | T-47D breast 79.9%

CCCC(=O)NC(c1ccc(N(CC)CC)cc1)c1cc(C)c2cccnc2c1O (stereo not given)
active: NCI/ADR-RES ovarian 6.31%
inactive: RPMI-8226 leukemia 22.6% | OVCAR-8 ovarian 20.5% | OVCAR-5 ovarian 58% | OVCAR-4 ovarian 40.3% | SK-OV-3 ovarian 42% | IGROV1 ovarian 14.1% | OVCAR-3 ovarian 18.6% | HS 578T breast 50% | T-47D breast 26.3%

Cc1ccc2ccc3ccc(C)nc3c2n1.Cc1ccc2ccc3ccc(C)nc3c2n1.Oc1c(Cl)cc(Cl)c2ccc(CN3CCCCC3)nc12.[Ru]
active: RPMI-8226 leukemia -46% | OVCAR-8 ovarian -75.4% | OVCAR-5 ovarian -72% | OVCAR-4 ovarian -45.8% | SK-OV-3 ovarian -72.6% | IGROV1 ovarian -58.4% | OVCAR-3 ovarian -95.3% | HS 578T breast -42.4% | NCI/ADR-RES ovarian -24.4% | T-47D breast -55.8%

C#C[C@]1(O)CC[C@H]2[C@@H]3CC=C4c5sc(-c6ccc(F)cn6)nc5CC[C@]4(C)[C@H]3CC[C@@]21C
inactive: OVCAR-8 ovarian 42.8% | OVCAR-5 ovarian 59.9% | OVCAR-4 ovarian 57.8% | SK-OV-3 ovarian 21.2% | IGROV1 ovarian 49.8% | OVCAR-3 ovarian 56.2% | NCI/ADR-RES ovarian 44.8% | T-47D breast 39.9%
active: RPMI-8226 leukemia -26% | HS 578T breast -16.2%

OC1CCN(CCCOc2c3ccc(Cl)cc3nc3c2oc2ccccc23)CC1
inactive: T-47D breast 11%
active: RPMI-8226 leukemia -15.1% | OVCAR-8 ovarian 3.92% | OVCAR-5 ovarian -4.92% | OVCAR-4 ovarian 1.3% | SK-OV-3 ovarian 7.92% | IGROV1 ovarian -18% | OVCAR-3 ovarian 0.661% | HS 578T breast -6.78% | NCI/ADR-RES ovarian 6.48%

COc1cc(/C=C/C(=O)c2ccc(Cl)cc2)ccc1Oc1nc(NCCO)nc(N2CCOCC2)n1
inactive: RPMI-8226 leukemia 65.4% | OVCAR-8 ovarian 104% | OVCAR-5 ovarian 102% | OVCAR-4 ovarian 114% | SK-OV-3 ovarian 96.6% | IGROV1 ovarian 99% | OVCAR-3 ovarian 116% | HS 578T breast 84% | NCI/ADR-RES ovarian 105% | T-47D breast 86.1%

CC(=O)Nc1cc(F)cc(-c2ccc3[nH]cc(-c4ccccc4)c3n2)c1
active: RPMI-8226 leukemia 5.72%
inactive: OVCAR-8 ovarian 34% | OVCAR-5 ovarian 27.4% | OVCAR-4 ovarian 42.4% | SK-OV-3 ovarian 13.6% | IGROV1 ovarian 25.7% | OVCAR-3 ovarian 32.5% | HS 578T breast 10.5% | NCI/ADR-RES ovarian 33.5% | T-47D breast 26.8%

Fc1ccc(-c2cc3nc(C(Cl)Cl)nc(-c4ccc(Cl)cc4)n3n2)cc1
inactive: RPMI-8226 leukemia 10.9% | OVCAR-8 ovarian 19% | IGROV1 ovarian 44.5% | NCI/ADR-RES ovarian 20.3% | T-47D breast 37.4%
active: OVCAR-5 ovarian -4.91% | OVCAR-4 ovarian -9.93% | SK-OV-3 ovarian -16.6% | OVCAR-3 ovarian -31.9% | HS 578T breast 8.56%

Cc1ccc(-c2nc(C(Cl)Cl)nc3cc(-c4ccccc4)nn23)cc1
inactive: OVCAR-8 ovarian 10.3% | IGROV1 ovarian 29.3% | NCI/ADR-RES ovarian 13.5% | T-47D breast 51%
active: RPMI-8226 leukemia 6.1% | OVCAR-5 ovarian -8.77% | OVCAR-4 ovarian -24% | SK-OV-3 ovarian -32.4% | OVCAR-3 ovarian -42.7% | HS 578T breast 1.87%

O=C(CN1C(=O)/C(=C/c2ccccc2)SC1=S)N1CCOCC1
inactive: RPMI-8226 leukemia 89.6% | OVCAR-8 ovarian 102% | OVCAR-5 ovarian 97.6% | OVCAR-4 ovarian 109% | SK-OV-3 ovarian 95.4% | IGROV1 ovarian 97.4% | OVCAR-3 ovarian 115% | HS 578T breast 106% | NCI/ADR-RES ovarian 106% | T-47D breast 77.9%

O=C(CSc1nc2sc3c(c2c(=O)n1-c1ccc(Cl)cc1)CCCC3)NNC(=O)Nc1cccc(C(F)(F)F)c1
active: RPMI-8226 leukemia -7.39% | OVCAR-3 ovarian 5.17%
inactive: OVCAR-8 ovarian 22.1% | OVCAR-5 ovarian 52.6% | OVCAR-4 ovarian 22.5% | SK-OV-3 ovarian 62.1% | IGROV1 ovarian 24.4% | HS 578T breast 56.9% | NCI/ADR-RES ovarian 32.2% | T-47D breast 13.2%

CCOC(=O)c1c(Nc2ccccc2)nn2c(N)c(C#N)c(-c3ccc(F)cc3)nc12
inactive: RPMI-8226 leukemia 70.4% | OVCAR-8 ovarian 97.4% | OVCAR-5 ovarian 108% | OVCAR-4 ovarian 87% | SK-OV-3 ovarian 93.2% | IGROV1 ovarian 93.1% | OVCAR-3 ovarian 110% | HS 578T breast 79.6% | NCI/ADR-RES ovarian 97.4% | T-47D breast 64.6%

— PubChem BioAssay (NCI)
